This passage reports Potency results from PubChem BioAssay (NCATS).

SMILES strings stand for the structures. Results filed as inconclusive are left out. A call without a number means that no potency is given here. Calls of active or inactive are those of the source. The call rests on the fitted dose curve; in most records, active means well fitted inhibition curve with a large enough effect; inconclusive means small, poorly fitted or top-dose-only effect; inactive means flat fitted curve, though single readings scatter.

The target in test [1] is Glutathione peroxidase 1 (Homo sapiens) (UniProt P07203). The test is described as follows: Primary qHTS Assay for Inhibitors of Recombinant Selenoprotein Glutathione Peroxidase 1 (GPX1) (AID 1845191). To be noted: recombinant GPX1, GR-coupled NADPH fluorescence, 15 min; series mostly up to 48.8 µM. In a few lines:
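GR-coupled readout: NADPH consumption tracked by fluorescence, ex 340/em 450 nm, at t=0 and after 15 min at RT. Final mix 10 nM GPX1, 1 mM GSH, 0.5 mM CHP, 0.5 mM NADPH, 100 nM GR, 0.01% BSA, following 30 min enzyme–compound preincubation.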

For test [2], the target named is Phospholipid hydroperoxide glutathione peroxidase GPX4 (Homo sapiens) (UniProt P36969). The test is described as follows: Primary qHTS Assay for Inhibitors of Recombinant Selenoprotein Glutathione Peroxidase 4 (GPX4) (AID 1845192). To be noted: recombinant GPX4, GR-coupled NADPH fluorescence, 15 min; series mostly up to 50 µM. The gist of the method:
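Steps: GPX4 plus compound, 30 min RT; add GR/GSH/NADPH master mix; start with cumene hydroperoxide; read 340/450 nm fluorescence at 0 and 15 min. Finals were 200 nM GPX4, 1 mM GSH, 0.5 mM CHP, 0.5 mM NADPH, 100 nM GR.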
Further: nearly all actives have a fitted effect of over 65% in size.

Glutathione peroxidase 1 (Homo sapiens), sequence (P07203 whole entry, looked up): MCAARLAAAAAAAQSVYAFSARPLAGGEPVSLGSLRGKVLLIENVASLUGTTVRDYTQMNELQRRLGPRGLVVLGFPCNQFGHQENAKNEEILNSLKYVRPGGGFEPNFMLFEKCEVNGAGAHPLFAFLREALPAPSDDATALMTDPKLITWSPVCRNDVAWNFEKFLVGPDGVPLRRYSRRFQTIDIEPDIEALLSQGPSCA
Phospholipid hydroperoxide glutathione peroxidase GPX4 (Homo sapiens), sequence (P36969 whole entry, looked up): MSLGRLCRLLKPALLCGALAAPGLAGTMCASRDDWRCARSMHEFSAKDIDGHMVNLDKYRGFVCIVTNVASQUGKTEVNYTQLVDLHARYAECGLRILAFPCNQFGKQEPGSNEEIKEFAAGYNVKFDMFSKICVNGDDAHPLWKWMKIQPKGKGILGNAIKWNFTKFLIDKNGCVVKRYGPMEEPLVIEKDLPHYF

As to `C#CCn1c(=O)c2c(ncn2C)n(C)c1=O`, the Potency result in test [1] and in test [2] was “inactive” each time.
Consider `O=C(O)CCC(=O)N1CCCC1C(=O)O` (centres undefined), for which the Potency result in test [1] and in test [2] was “inactive” throughout.
For the compound `O=C1Nc2ccc(I)cc2/C1=C/c1cc(Br)c(O)c(Br)c1`, the Potency result in test [1] and in test [2] was “inactive” each time.
As for `CSC(N)=NCCC[C@H](N)C(=O)O`, the Potency entry in test [1] and in test [2] was “inactive” throughout.
For `CCCC(=O)NCCc1c2n(c3ccc(OC)cc13)CCCc1ccccc1-2`, the Potency entry in test [1] and in test [2] was “inactive” throughout.
For `Nc1ccc(-c2nc3ccc(-c4nc5ccc(N)cc5[nH]4)cc3[nH]2)cc1`, the Potency entry in test [1] and in test [2] was “inactive” each time.
As to `CCCCCCCCCC(=O)NC(CN1CCOCC1)[C@H](O)c1ccccc1` (some centres undefined), the Potency result in test [1] and in test [2] was “inactive” throughout.
For `CC(O)C(O)[C@H]1CNc2nc(N)[nH]c(=O)c2N1` (some centres undefined), the Potency result in test [1] and in test [2] was “inactive” in each case.
Regarding `CCn1c(=O)[nH]c2cc(Cl)c(Cl)cc21`, the Potency entry in test [1] and in test [2] was “inactive” throughout.
For `COc1cc2c(CCNC(C)=O)c[nH]c2cc1O`, the Potency entry in test [1] and in test [2] was “inactive” in each case.
On to `N[C@H](C(=O)O)[C@H](O)C(=O)O`, for which the Potency result in test [1] and in test [2] was “inactive” in each case.
With `N[C@H](C(=O)O)c1cc(O)cc(O)c1`, the Potency entry in test [1] and in test [2] was “inactive” in each case.
`CCCCCCCCCC[Si](C)(C)CCC(=O)NC(Cc1ccc(C)cc1)c1ccccc1` (centres undefined): the Potency entry in test [1] and in test [2] was “inactive” throughout.
Consider `O=C(O)C1=CCCN(CCON=C(c2ccccc2)c2ccccc2)C1`, for which the Potency result in test [1] and in test [2] was “inactive” each time.
In the case of `CCCC[C@@]1(C2CCCC2)Cc2cc(OCC(=O)O)c(Cl)c(Cl)c2C1=O`, the Potency result in test [1] and in test [2] was “inactive” throughout.
As to `N[C@H](C(=O)O)[C@H]1C[C@@H]1C(=O)O`, the Potency result in test [1] and in test [2] was “inactive” each time.
For `N=C(N)SCCc1cnc[nH]1`, the Potency entry in test [1] and in test [2] was “inactive” throughout.
